Source: PubChem BioAssay (NCATS)
Inconclusive results are not listed. Activity calls are given as the source filed them. Unless noted, the call rests on the fitted dose curve.

Columns and labels:
[1] = Primary qHTS for inhibitors of SARS-S pseudo-typed particle cell entry (AID 1479145); conditions: outcome: dose series up to 57.1 µM unless noted; further: nearly all actives have a fitted effect of over 45% in size; on activity change, negative = inhibition: on the % scale 0 is the no-effect control and ±100 the full control effect
[2] = Primary qHTS for Huh7 cytotoxicity: counterscreen for inhibitors of MERS-S pseudotyped particle cell entry (AID 1479147); conditions: outcome: dose series up to 57.1 µM unless noted
[3] = Primary qHTS for inhibitors of MERS-S pseudo-typed particle cell entry (AID 1479149); conditions: outcome: dose series up to 57.1 µM unless noted; further: nearly all actives have a fitted effect of over 60% in size; on activity change, negative = inhibition: on the % scale 0 is the no-effect control and ±100 the full control effect
[4] = Primary qHTS for Vero E6 cytotoxicity: counterscreen for inhibitors of SARS-S pseudo-typed particle cell entry (AID 1479150); conditions: outcome: dose series up to 57.1 µM unless noted
[5] = Cytotoxicity counterscreen for inhibitors of SARS-CoV-2 cell entry (AID 1645845); conditions: outcome: dose series up to 57.1 µM unless noted; further: nearly all actives have a fitted effect of over 50% in size
Procedure, shortened: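 HEK293-ACE2 cells (Expi293F stably expressing human ACE2) seeded overnight, then compound for 1 h plus 48 h at 37C. Viability as ATP content by luminescence; normalized to wells with cells and media-only wells.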

[6] = Primary qHTS to identify inhibitors of SARS-CoV-2 cell entry (AID 1645846); conditions: SARS-CoV-2 pseudovirus cell entry assay, luminescence; activity change, negative = inhibition: at 57.1 µM (top of the series) unless noted; further: nearly all actives have a fitted effect of over 45% in size
Procedure, shortened: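 Data are normalized to wells receiving SARS-CoV-2-S pseudoparticles and those given bald particles. Entry signal was luciferase luminescence in stable hACE2 Expi293F cells, 48 hr post-infection, after 1 hr compound pretreatment.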

[7] = biological target: Nuclear receptor subfamily 1 group I member 3 (Homo sapiens) (UniProt Q14994); experiment: Primary qHTS for antagonist of constitutive androstane receptor (CAR) against the NCATS DSHEA and TCM libraries (AID 1794836; active means well fitted curve in the direction sought with a large enough effect; an effect the other way counts as inactive or inconclusive;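 further: HepG2 cells stably expressing hCAR with CYP2B6 luciferase reporter stimulated by CITCO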)
Nuclear receptor subfamily 1 group I member 3 (Homo sapiens), sequence (Q14994 whole entry, looked up): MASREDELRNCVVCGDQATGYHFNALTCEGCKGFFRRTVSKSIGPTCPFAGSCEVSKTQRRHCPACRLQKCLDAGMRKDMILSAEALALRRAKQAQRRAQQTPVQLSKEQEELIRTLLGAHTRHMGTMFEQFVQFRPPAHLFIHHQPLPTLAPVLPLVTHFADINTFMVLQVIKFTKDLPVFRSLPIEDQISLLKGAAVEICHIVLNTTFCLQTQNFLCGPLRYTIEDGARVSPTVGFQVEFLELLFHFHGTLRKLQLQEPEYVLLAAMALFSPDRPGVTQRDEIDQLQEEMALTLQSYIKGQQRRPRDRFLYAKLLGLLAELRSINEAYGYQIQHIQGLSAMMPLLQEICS
Procedure, shortened: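 HepG2-CYP2B6-hCAR cells, attached 5 h, given compounds plus CITCO agonist […], incubated 24 h at 37 C. Luciferase luminescence read, multiplexed with CellTiter-Fluor viability (Ex/Em 405/540 nm).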

[8] = KB-8-5-11 P-gp reporter qHTS against the NCATS DSHEA and TCM libraries (AID 1919977; active means well fitted curve in the direction sought with a large enough effect; an effect the other way counts as inactive or inconclusive; further: 0% is about no effect)
Procedure, shortened: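 Cells were seeded, allowed ~4 h to attach, dosed by pin tool (substance titrations), incubated ~72 h at 37C, then lysed with CellTiter-Glo for 30 min at room temperature before luminescence reading.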

[9] = biological target: Glutathione peroxidase 1 (Homo sapiens) (UniProt P07203); experiment: Primary qHTS Assay for Inhibitors of Recombinant Selenoprotein Glutathione Peroxidase 1 (GPX1) (AID 1845191; active means well fitted curve in the direction sought with a large enough effect; an effect the other way counts as inactive or inconclusive; further: nearly all actives have a fitted effect of over 65% in size; further: potency means the concentration at half of the fitted maximal effect)
Glutathione peroxidase 1 (Homo sapiens), sequence (P07203 whole entry, looked up): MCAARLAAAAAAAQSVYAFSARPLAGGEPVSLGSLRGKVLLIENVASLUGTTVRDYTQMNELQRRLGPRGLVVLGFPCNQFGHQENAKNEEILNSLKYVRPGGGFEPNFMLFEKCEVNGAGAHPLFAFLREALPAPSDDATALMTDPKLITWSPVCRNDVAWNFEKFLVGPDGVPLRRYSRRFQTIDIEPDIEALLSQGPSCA
Procedure, shortened: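 GR-coupled assay: compounds preincubated 30 min at room temperature with GPX1, then reaction started with CHP; final 10 nM GPX1, 1 mM GSH, 0.5 mM CHP, 0.5 mM NADPH, 100 nM GR, 0.01% BSA, pH 7.5 Tris buffer. NADPH fluorescence (340/450 nm) read at 0 and 15 min.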

[10] = biological target: Phospholipid hydroperoxide glutathione peroxidase GPX4 (Homo sapiens) (UniProt P36969); experiment: Primary qHTS Assay for Inhibitors of Recombinant Selenoprotein Glutathione Peroxidase 4 (GPX4) (AID 1845192; active means well fitted curve in the direction sought with a large enough effect; an effect the other way counts as inactive or inconclusive; further: nearly all actives have a fitted effect of over 65% in size; further: potency means the concentration at half of the fitted maximal effect)
Phospholipid hydroperoxide glutathione peroxidase GPX4 (Homo sapiens), sequence (P36969 whole entry, looked up): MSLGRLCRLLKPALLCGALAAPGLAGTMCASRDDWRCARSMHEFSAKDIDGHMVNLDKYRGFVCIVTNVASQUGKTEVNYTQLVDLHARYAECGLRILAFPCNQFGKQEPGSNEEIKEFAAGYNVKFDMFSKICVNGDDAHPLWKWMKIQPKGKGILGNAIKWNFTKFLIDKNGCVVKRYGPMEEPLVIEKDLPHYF
Procedure, shortened: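 GR-coupled assay: recombinant GPX4 preincubated 30 min with compound at room temperature; final 200 nM GPX4, 1 mM GSH, 0.5 mM cumene hydroperoxide, 0.5 mM NADPH, 100 nM GR, 0.01% BSA, pH 7.5 Tris. NADPH fluorescence (340/450 nm) read at 0 and 15 min.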

[11] = biological target: Bile acid receptor (Homo sapiens) (UniProt Q96RI1); experiment: qHTS assay for small molecule agonists of farnesoid X receptor signaling (AID 588527); conditions: HEK293T FXR-UAS-bla, beta-lactamase ratio, 16 h; stronger effect = higher value;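 further: 0% = vehicle basal and 100% = reference agonist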
Bile acid receptor (Homo sapiens), sequence (Q96RI1 whole entry, looked up): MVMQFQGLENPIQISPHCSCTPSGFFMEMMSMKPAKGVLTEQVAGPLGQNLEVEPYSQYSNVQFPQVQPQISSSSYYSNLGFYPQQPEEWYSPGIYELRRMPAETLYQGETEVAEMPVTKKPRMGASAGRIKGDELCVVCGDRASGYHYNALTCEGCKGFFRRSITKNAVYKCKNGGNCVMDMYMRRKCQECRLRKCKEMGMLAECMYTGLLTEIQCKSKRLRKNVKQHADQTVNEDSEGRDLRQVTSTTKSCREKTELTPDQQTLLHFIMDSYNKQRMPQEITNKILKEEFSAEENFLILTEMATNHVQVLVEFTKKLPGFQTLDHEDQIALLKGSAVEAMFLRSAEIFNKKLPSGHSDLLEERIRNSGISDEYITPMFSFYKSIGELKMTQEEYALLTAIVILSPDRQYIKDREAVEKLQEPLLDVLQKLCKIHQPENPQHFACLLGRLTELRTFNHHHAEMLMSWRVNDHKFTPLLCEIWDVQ
Procedure, shortened: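 Agonist-mode beta-lactamase reporter in GeneBLAzer FXR-UAS-bla HEK293T cells, titration up to 92 uM, 16 h exposure at 37 C, CCF4 fluorescence. Response scaled to DMSO (0%) and 100 uM chenodeoxycholic acid (100%), then Hill-fitted for EC50 and efficacy.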

[12] = biological target: Peroxisome proliferator-activated receptor delta (Homo sapiens) (UniProt Q03181); experiment: qHTS assay for small molecule agonists of peroxisome proliferator-activated receptor delta signaling (AID 588534);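 further: 0% = DMSO basal wells and 100% = positive control agonist at 10 µM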
Peroxisome proliferator-activated receptor delta (Homo sapiens), sequence (Q03181 whole entry, looked up): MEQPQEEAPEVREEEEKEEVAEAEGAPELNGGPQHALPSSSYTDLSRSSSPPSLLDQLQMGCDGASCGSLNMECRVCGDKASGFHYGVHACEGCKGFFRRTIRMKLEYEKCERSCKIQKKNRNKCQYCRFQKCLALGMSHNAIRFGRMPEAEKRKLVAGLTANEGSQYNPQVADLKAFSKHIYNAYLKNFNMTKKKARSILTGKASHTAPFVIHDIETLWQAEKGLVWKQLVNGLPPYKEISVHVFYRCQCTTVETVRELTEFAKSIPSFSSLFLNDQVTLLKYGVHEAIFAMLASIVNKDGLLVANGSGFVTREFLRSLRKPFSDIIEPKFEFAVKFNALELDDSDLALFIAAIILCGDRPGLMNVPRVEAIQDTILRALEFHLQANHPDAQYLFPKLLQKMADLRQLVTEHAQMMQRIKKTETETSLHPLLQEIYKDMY
Procedure, shortened: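 Cell-based beta-lactamase reporter assay run in agonist mode: cells seeded and incubated 5 hrs at 37 C, compounds added and incubated 18 hrs at 37 C. CCF4 dye fluorescence read after 2 hrs at RT; EC50 and efficacy from Hill fits.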

[13] = biological target: Thyroid hormone receptor beta (Homo sapiens) (UniProt P10828); experiment: qHTS assay for small molecule agonists of thyroid hormone receptor beta signaling (AID 588545);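 further: 0% = DMSO only and 100% = 10 nM T3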
Thyroid hormone receptor beta (Homo sapiens), sequence (P10828 whole entry, looked up): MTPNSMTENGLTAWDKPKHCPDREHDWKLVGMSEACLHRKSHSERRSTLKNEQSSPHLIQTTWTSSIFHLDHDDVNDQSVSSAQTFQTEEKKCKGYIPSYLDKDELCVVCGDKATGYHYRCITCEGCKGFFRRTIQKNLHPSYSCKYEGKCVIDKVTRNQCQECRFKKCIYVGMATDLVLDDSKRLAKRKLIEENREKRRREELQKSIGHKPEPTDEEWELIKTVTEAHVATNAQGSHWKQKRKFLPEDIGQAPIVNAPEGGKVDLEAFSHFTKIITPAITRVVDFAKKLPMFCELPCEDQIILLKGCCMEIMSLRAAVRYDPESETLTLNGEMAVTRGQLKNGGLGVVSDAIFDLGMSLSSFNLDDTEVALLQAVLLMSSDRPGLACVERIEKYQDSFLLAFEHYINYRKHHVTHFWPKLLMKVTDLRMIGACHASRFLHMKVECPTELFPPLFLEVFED
Procedure, shortened: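 TR-UAS-bla GripTite HEK 293 cells (2500/well, medium with 2% charcoal/dextran FBS) were treated in agonist mode for 18 h at 37 C, titrated. Beta-lactamase was read by CCF4 ratio after 2 h; normalized to 10 nM T3 (100%) and DMSO, Hill-fitted for EC50 and efficacy.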

[14] = qHTS assay for small molecule agonists of the antioxidant response element (ARE) signaling pathway (AID 651741; active means well fitted activation curve with a large enough effect in the signal ratio; the % refers to the signal ratio; further: % of control where 0% means no effect)
Procedure, shortened: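 HepG2 ARE-bla cells plated at 2,000 cells/well and incubated 5 h at 37 C/5% CO2 received 23 nL compound in DMSO. After 16 h at 37 C, LiveBLAzer B/G FRET substrate was applied for 2 h at room temperature and fluorescence read.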

[15] = Validation screen for inhibitors of Lassa infection (AID 463096); further: on the % scale 0 is the no-effect control and ±100 the full control effect
[16] = biological target: ATP-dependent 6-phosphofructokinase (Trypanosoma brucei brucei) (UniProt O15648); experiment: qHTS Assay to Find Inhibitors of T. brucei phosphofructokinase: hit validation (AID 492961; active means well fitted curve in the direction sought with a large enough effect; an effect the other way counts as inactive or inconclusive;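 further: luminescence reports ADP formed as PFK phosphorylates fructose-6-phosphate with ATP; on the % scale 0 is the no-effect control and ±100 the full control effect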)
ATP-dependent 6-phosphofructokinase (Trypanosoma brucei brucei), sequence (O15648 whole entry, looked up): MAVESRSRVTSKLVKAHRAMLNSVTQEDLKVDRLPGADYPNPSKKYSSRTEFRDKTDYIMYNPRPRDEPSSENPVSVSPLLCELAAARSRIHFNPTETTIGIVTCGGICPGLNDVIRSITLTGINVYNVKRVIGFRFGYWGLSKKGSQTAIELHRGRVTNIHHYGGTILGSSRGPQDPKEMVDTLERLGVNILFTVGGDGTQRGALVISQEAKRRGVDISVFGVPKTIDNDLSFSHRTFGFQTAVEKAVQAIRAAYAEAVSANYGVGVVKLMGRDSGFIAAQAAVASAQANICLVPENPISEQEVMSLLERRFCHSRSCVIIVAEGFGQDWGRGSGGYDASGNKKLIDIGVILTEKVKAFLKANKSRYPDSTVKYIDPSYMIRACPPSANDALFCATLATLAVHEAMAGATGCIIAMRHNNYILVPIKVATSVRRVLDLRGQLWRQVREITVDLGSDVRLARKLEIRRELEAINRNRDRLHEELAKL
Procedure, shortened: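 Compounds titrated; %activity normalized to 0x and 1x enzyme controls, curve-fitted. Readout: ADP-Glo luminescence after 45 min room-temperature reaction of 1.25 nM PFK, 0.1 mM ATP, 0.5 mM F6P, pH 8.0.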

CC(=O)OC1CC2CCC1(C)C2(C)C (stereo not given)
-37.9%: activity change, negative = inhibition [6]
inactive: Potency [1] | Potency [2] | Potency [3] | Potency [4] | Potency [5] | Potency [7] | Potency [8]

CNC(C)CC1CCCC1 (stereo not given)
inactive: Potency [1] | Potency [2] | Potency [3] | Potency [4] | Potency [5] | Potency [6] | Potency [9] | Potency [10]

CC(C)=CCCC(C)=CCCC(C)=CCCC=C(C)CCC=C(C)CCC=C(C)C
inactive: Potency [1] | Potency [2] | Potency [3] | Potency [4] | Potency [5] | Potency [8]
-5.81%: activity change, negative = inhibition [6]

CC[C@H]1C2C[C@H]3[C@@H]4N(C)c5ccccc5[C@@]45C[C@H](C2[C@H]5O)N3[C@@H]1O (stereo not given in full)
inactive: Potency [1] | Potency [2] | Potency [3] | Potency [4] | Potency [5] | Potency [9] | Potency [10]

C=C(C)CNc1ccc(C(C)C(=O)O)cc1 (stereo not given)
inactive: Potency [1] | Potency [2] | Potency [3] | Potency [4] | Potency [5]
-20.2%: activity change, negative = inhibition [6]

NCCCC[C@H](NC(=O)[C@@H]1CCCN1C(=O)[C@@H]1CSSC[C@H](N)C(=O)N[C@@H](Cc2ccccc2)C(=O)N[C@@H](Cc2ccccc2)C(=O)N[C@@H](CCC(N)=O)C(=O)N[C@@H](CC(N)=O)C(=O)N1)C(=O)NCC(N)=O
-27.3%: activity change, negative = inhibition [6]
inactive: Potency [1] | Potency [2] | Potency [3] | Potency [4] | Potency [5]

O[C@@H]([C@H](O)[C@@H](O)CBr)[C@@H](O)CBr
inactive: activation [11] -2.21% | Potency [1] | Potency [2] | Potency [3] | Potency [4] | Potency [5] | Potency [6]

CC(C)=CCC/C(C)=C/C=C/C(C)=C/C=C/C(C)=C/C=C/C=C(C)/C=C/C=C(C)/C=C/C=C(\C)CCC=C(C)C
inactive: Potency [1] | Potency [2] | Potency [3] | Potency [4] | Potency [5] | Potency [8]

CC1(C)S[C@@H]2[C@H](N)C(=O)N2[C@@H]1C(=O)O
inactive: outcome [1] inactive [at 5.34 µM] | outcome [2] inactive [at 5.34 µM] | outcome [3] inactive [at 5.34 µM] | outcome [4] inactive [at 5.34 µM] | outcome [5] inactive [at 5.25 µM] | outcome [6] inactive [at 5.25 µM] | activity, negative = inhibition [9] 1.27% [at 4.49 µM] | outcome [10] inactive [at 4.52 µM]

CC1=C(/C=C/C(C)=C/C=C/C(C)=C/CO)C(C)(C)CCC1
inactive: outcome [12] | Potency [1] | Potency [2] | Potency [3] | Potency [4] | Potency [5] | Potency [8]
-23.2%: activity change, negative = inhibition [6]

O=C([O-])C[O-].[Pt+2]
-22.9% [at 27.1 µM]: activity change, negative = inhibition [6]
inactive: Potency [1] | Potency [2] | Potency [3] | Potency [4] | Potency [5] | Potency [6]

C=Cc1ccccc1
-16.9%: activity change, negative = inhibition [6]
inactive: outcome [12] | outcome [13] | Potency [14] | Potency [1] | Potency [2] | Potency [3] | Potency [4] | Potency [5]

CC/C=C\C/C=C\C/C=C\C/C=C\C/C=C\CCCC(=O)O
inactive: Potency [1] | Potency [2] | Potency [3] | Potency [4] | Potency [5] | Potency [8]
-29%: activity change, negative = inhibition [6]

CC/C=C\C/C=C\C/C=C\C/C=C\C/C=C\C/C=C\CCC(=O)O
inactive: Potency [1] | Potency [2] | Potency [3] | Potency [4] | Potency [5] | Potency [7] | Potency [8]
3.74%: activity change, negative = inhibition [6]

C[C@@](Cc1ccc(O)c(O)c1)(NN)C(=O)O
inactive: Potency [15] | Potency [1] | Potency [2] | Potency [3] | Potency [4] | Potency [5] | Potency [6]

CC1(C)S[C@@H]2[C@H](NC(=O)COc3ccccc3)C(=O)N2[C@H]1C(=O)O
inactive: outcome [12] | Potency [1] | Potency [2] | Potency [3] | Potency [4] | Potency [5]
-8.38%: activity change, negative = inhibition [6]

Cc1ncc(COP(=O)(O)O)c(C)c1O
-31.2%: activity change, negative = inhibition [6]
inactive: Potency [1] | Potency [2] | Potency [3] | Potency [4] | Potency [5] | Potency [8]

O=c1ccc2cc(O[C@@H]3O[C@H](CO)[C@H](O)[C@H](O)[C@H]3O)c(O)cc2o1
inactive: Potency [1] | Potency [2] | Potency [3] | Potency [4] | Potency [5] | Potency [6]
active: Potency [9] 16.1 µM | Potency [10] 25.5 µM

NC(=O)CCC1NC(=O)C(Cc2ccccc2)NC(=O)C(Cc2ccc(O)cc2)NC(=O)CCSSCC(C(=O)N2CCCC2C(=O)NC(CCCN=C(N)N)C(=O)NCC(N)=O)NC(=O)C(CC(N)=O)NC1=O (stereo not given)
inactive: Potency [16] | Potency [1] | Potency [2] | Potency [3] | Potency [4] | Potency [5]
-25.4% [at 27.1 µM]: activity change, negative = inhibition [6]

CCCCC/C=C\C/C=C\C/C=C\CCCCC(=O)O
-13.4% [at 114 µM]: activity change, negative = inhibition [6]
inactive: Potency [1] | Potency [2] | Potency [3] | Potency [4] | Potency [5] | activity change, negative = inhibition [8] 5.04% [at 3.26 µM]
